Reference: article PMC5540273 (PLoS ONE, 2017)
Where two headings read alike, the source gives them in different places.

Assays:
TAOK2 = conditions: concentration: 1 μM, replicates: in singlicate; n = 1
TAOK3 = conditions: concentration: 1 μM, replicates: in singlicate; n = 1
TBK1 = conditions: concentration: 1 μM, replicates: in singlicate; n = 1
TEC = conditions: concentration: 1 μM, replicates: in singlicate; n = 1
TESK1 = conditions: concentration: 1 μM, replicates: in singlicate; n = 1
TGFBR1 = conditions: n = 1
TGFBR2 = conditions: concentration: 1 μM, replicates: in singlicate; n = 1
TIE1 = conditions: concentration: 1 μM, replicates: in singlicate; n = 1
TIE2 = test system: T1, TIE2; conditions: concentration: 1 μM, replicates: in singlicate; n = 1
T1 construct: gene TEK

TLK1 = conditions: concentration: 1 μM, replicates: in singlicate; n = 1
TLK2 = conditions: concentration: 1 μM, replicates: in singlicate; n = 1
TNIK = conditions: concentration: 1 μM, replicates: in singlicate; n = 1
TNK1 = conditions: concentration: 1 μM, replicates: in singlicate; n = 1
TNK2 = conditions: concentration: 1 μM, replicates: in singlicate; n = 1
TNNI3K = conditions: concentration: 1 μM, replicates: in singlicate; n = 1
TRKA = test system: T2, TRKA; conditions: concentration: 1 μM, replicates: in singlicate; n = 1
T2 construct: gene NTRK1

TRKB = conditions: concentration: 1 μM, replicates: in singlicate; n = 1
TRKC = test system: T3, TRKC; conditions: concentration: 1 μM, replicates: in singlicate; n = 1
T3 construct: gene NTRK3

TRPM6 = conditions: concentration: 1 μM, replicates: in singlicate; n = 1
TSSK1B = conditions: concentration: 1 μM, replicates: in singlicate; n = 1
[1] = concentration: 1 μM, replicates: in singlicate
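Also: KINOMEscan kinase panel screen.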

Compound: COC(=O)Nc1nc2cc(Oc3ccc(NC(=O)Nc4cc(F)ccc4F)cc3)ccc2[nH]1.Cl [GW701424]
- %Inh (TAOK2): 0%
- %Inh (TAOK3): 0%
- %Inh (TBK1): 9%
- %Inh (TEC): 0%
- %Inh (TESK1): 73%
- %Inh (TGFBR1; [1]): 27%
- %Inh (TGFBR2): 0%
- %Inh (TIE1): 93.2%
- %Inh (TIE2): 73%
- %Inh (TLK1): 0%
- %Inh (TLK2): 3%
- %Inh (TNIK): 0%
- %Inh (TNK1): 0%
- %Inh (TNK2): 11%
- %Inh (TNNI3K): 81%
- %Inh (TRKA): 5%
- %Inh (TRKB): 68%
- %Inh (TRKC): 76%
- %Inh (TRPM6): 0%
- %Inh (TSSK1B): 0%

Compound: CSc1ccc(-c2cc3ncnc(SCC(=O)O)c3s2)cc1
- %Inh (TAOK2): 0%
- %Inh (TAOK3): 0%
- %Inh (TBK1): 0%
- %Inh (TEC): 0%
- %Inh (TESK1): 0%
- %Inh (TGFBR1; [1]): 0%
- %Inh (TGFBR2): 12%
- %Inh (TIE1): 0%
- %Inh (TIE2): 0%
- %Inh (TLK1): 2%
- %Inh (TLK2): 0%
- %Inh (TNIK): 3%
- %Inh (TNK1): 57%
- %Inh (TNK2): 14%
- %Inh (TNNI3K): 0%
- %Inh (TRKA): 0%
- %Inh (TRKB): 0%
- %Inh (TRKC): 0%
- %Inh (TRPM6): 0%
- %Inh (TSSK1B): 0%

Compound: CCc1ccnc(/C=C/c2n[nH]c3cc(Sc4ccccc4C(=O)NC)ccc23)c1
- %Inh (TAOK2): 100%
- %Inh (TAOK3): 0%
- %Inh (TBK1): 0%
- %Inh (TEC): 3%
- %Inh (TESK1): 8%
- %Inh (TGFBR1; [1]): 0%
- %Inh (TGFBR2): 0%
- %Inh (TIE1): 48%
- %Inh (TIE2): 8%
- %Inh (TLK1): 0%
- %Inh (TLK2): 0%
- %Inh (TNIK): 5%
- %Inh (TNK1): 48%
- %Inh (TNK2): 0%
- %Inh (TNNI3K): 5%
- %Inh (TRKA): 56%
- %Inh (TRKB): 0%
- %Inh (TRKC): 0%
- %Inh (TRPM6): 4%
- %Inh (TSSK1B): 0%

Compound: Cc1cccc(-c2nc(Nc3ccc4ncsc4c3)c3ccccc3n2)n1 [GW867588]
- %Inh (TAOK2): 0%
- %Inh (TAOK3): 6%
- %Inh (TBK1): 0%
- %Inh (TEC): 0%
- %Inh (TESK1): 0%
- %Inh (TGFBR1; 1 µM): 55%
- %Inh (TGFBR2): 0%
- %Inh (TIE1): 0%
- %Inh (TIE2): 0%
- %Inh (TLK1): 0%
- %Inh (TLK2): 0%
- %Inh (TNIK): 15%
- %Inh (TNK1): 39%
- %Inh (TNK2): 0%
- %Inh (TNNI3K): 1%
- %Inh (TRKA): 14%
- %Inh (TRKB): 0%
- %Inh (TRKC): 0%
- %Inh (TRPM6): 0%
- %Inh (TSSK1B): 0%

Compound: Nc1nccc(-c2c(-c3ccc(F)cc3)ncn2C2CCN(CC(F)(F)F)CC2)n1 [SB-236560]
- %Inh (TAOK2): 0%
- %Inh (TAOK3): 0%
- %Inh (TBK1): 0%
- %Inh (TEC): 8%
- %Inh (TESK1): 0%
- %Inh (TGFBR1; [1]): 32%
- %Inh (TGFBR2): 6%
- %Inh (TIE1): 25%
- %Inh (TIE2): 0%
- %Inh (TLK1): 11%
- %Inh (TLK2): 0%
- %Inh (TNIK): 6%
- %Inh (TNK1): 0%
- %Inh (TNK2): 10%
- %Inh (TNNI3K): 0%
- %Inh (TRKA): 70%
- %Inh (TRKB): 35%
- %Inh (TRKC): 18%
- %Inh (TRPM6): 0%
- %Inh (TSSK1B): 0%

Compound: Cc1nnc(-c2ccc(C)c(-c3ccc(C(=O)Nc4ccc(NS(C)(=O)=O)cc4)cc3)c2)o1 [GW702865]
- %Inh (TAOK2): 0%
- %Inh (TAOK3): 0%
- %Inh (TBK1): 10%
- %Inh (TEC): 0%
- %Inh (TESK1): 11%
- %Inh (TGFBR1; [1]): 0%
- %Inh (TGFBR2): 0%
- %Inh (TIE1): 0%
- %Inh (TIE2): 0%
- %Inh (TLK1): 0%
- %Inh (TLK2): 4%
- %Inh (TNIK): 0%
- %Inh (TNK1): 0%
- %Inh (TNK2): 3%
- %Inh (TNNI3K): 0%
- %Inh (TRKA): 23%
- %Inh (TRKB): 0%
- %Inh (TRKC): 26%
- %Inh (TRPM6): 7%
- %Inh (TSSK1B): 15%

Compound: CC(=O)Nc1ccc(COc2ccc(Nc3ccnc4cc(-c5ccccn5)ccc34)cc2)cc1.Cl [GW440148]
- %Inh (TAOK2): 0%
- %Inh (TAOK3): 0%
- %Inh (TBK1): 21%
- %Inh (TEC): 0%
- %Inh (TESK1): 9%
- %Inh (TGFBR1; [1]): 8%
- %Inh (TGFBR2): 28%
- %Inh (TIE1): 26%
- %Inh (TIE2): 6%
- %Inh (TLK1): 38%
- %Inh (TLK2): 25%
- %Inh (TNIK): 0%
- %Inh (TNK1): 6%
- %Inh (TNK2): 37%
- %Inh (TNNI3K): 2%
- %Inh (TRKA): 14%
- %Inh (TRKB): 11%
- %Inh (TRKC): 25%
- %Inh (TRPM6): 42%
- %Inh (TSSK1B): 1%

Compound: CCCCCc1nc2c(N)ncnc2n1CCCCC [SKF-97255]
- %Inh (TAOK2): 18%
- %Inh (TAOK3): 0%
- %Inh (TBK1): 42%
- %Inh (TEC): 6%
- %Inh (TESK1): 14%
- %Inh (TGFBR1; [1]): 3%
- %Inh (TGFBR2): 11%
- %Inh (TIE1): 0%
- %Inh (TIE2): 19%
- %Inh (TLK1): 0%
- %Inh (TLK2): 20%
- %Inh (TNIK): 0%
- %Inh (TNK1): 19%
- %Inh (TNK2): 0%
- %Inh (TNNI3K): 0%
- %Inh (TRKA): 0%
- %Inh (TRKB): 0%
- %Inh (TRKC): 0%
- %Inh (TRPM6): 13%
- %Inh (TSSK1B): 0%

Compound: O=C(Nc1cccc(-c2nn3ncccc3c2-c2ccnc(Nc3cccc(C(F)(F)F)c3)n2)c1)c1c(F)cccc1F [GSK299495]
- %Inh (TAOK2): 41%
- %Inh (TAOK3): 63%
- %Inh (TBK1): 6%
- %Inh (TEC): 96.8%
- %Inh (TESK1): 15%
- %Inh (TGFBR1; [1]): 8%
- %Inh (TGFBR2): 1%
- %Inh (TIE1): 10%
- %Inh (TIE2): 0%
- %Inh (TLK1): 0%
- %Inh (TLK2): 0%
- %Inh (TNIK): 14%
- %Inh (TNK1): 90.5%
- %Inh (TNK2): 49%
- %Inh (TNNI3K): 8%
- %Inh (TRKA): 0%
- %Inh (TRKB): 39%
- %Inh (TRKC): 20%
- %Inh (TRPM6): 33%
- %Inh (TSSK1B): 5%

Compound: Cc1cccc(Cn2ccn3c(=O)cc(N4CCOCC4)nc23)c1 [GSK2297542]
- %Inh (TAOK2): 5%
- %Inh (TAOK3): 0%
- %Inh (TBK1): 10%
- %Inh (TEC): 11%
- %Inh (TESK1): 39%
- %Inh (TGFBR1; [1]): 3%
- %Inh (TGFBR2): 0%
- %Inh (TIE1): 0%
- %Inh (TIE2): 0%
- %Inh (TLK1): 16%
- %Inh (TLK2): 5%
- %Inh (TNIK): 0%
- %Inh (TNK1): 0%
- %Inh (TNK2): 23%
- %Inh (TNNI3K): 2%
- %Inh (TRKA): 0%
- %Inh (TRKB): 0%
- %Inh (TRKC): 12%
- %Inh (TRPM6): 33%
- %Inh (TSSK1B): 0%

Compound: O=C(Nc1n[nH]c2cc(-c3cccc(F)c3)ccc12)C1CC1 [SB-735464]
- %Inh (TAOK2): 32%
- %Inh (TAOK3): 8%
- %Inh (TBK1): 10%
- %Inh (TEC): 0%
- %Inh (TESK1): 17%
- %Inh (TGFBR1; [1]): 5%
- %Inh (TGFBR2): 0%
- %Inh (TIE1): 0%
- %Inh (TIE2): 16%
- %Inh (TLK1): 16%
- %Inh (TLK2): 0%
- %Inh (TNIK): 72%
- %Inh (TNK1): 9%
- %Inh (TNK2): 0%
- %Inh (TNNI3K): 0%
- %Inh (TRKA): 4%
- %Inh (TRKB): 2%
- %Inh (TRKC): 38%
- %Inh (TRPM6): 7%
- %Inh (TSSK1B): 0%
